{"source": "ChEMBL document CHEMBL4888484", "about": "“Replenishing the malaria drug discovery pipeline: Screening and hit evaluation of the MMV Hit Generation Library 1 (HGL1) against asexual blood stage Plasmodium falciparum ,using a nano luciferase reporter read-out” (2022)", "note": "About 540 (0.36%) of roughly 150,000 compounds showed an effect of 50% or more. The entries come from a sample that favours strong results as a whole."}
{"system": "Plasmodium falciparum", "assay": "Primary screen in NF54 nanoGlo assay, in single point, at 2uM, 72h; a lower Z score goes with more inhibition", "type": "functional, Erythrocyte", "conditions": "timepoint 72 hour", "units": {"% Inhibition": "%"}}
{"smiles": "O=C(CN1C(=O)c2ccccc2C1=O)N1CC(=O)N2CCc3ccccc3[C@@H]2C1", "% Inhibition": 65, "Z score": -8.85}
{"smiles": "CC(C)C[C@H]1CCCN(CC(=O)N2CC(=O)Nc3ccccc32)C1", "% Inhibition": -1, "Z score": 0.19}
{"smiles": "Cc1nc(NC(=O)NCCn2ncnn2)sc1C", "% Inhibition": 31, "Z score": -4.22}
{"smiles": "Cc1ccsc1CN(Cc1cccnc1)CC(C)C", "% Inhibition": -9, "Z score": 0.87}
{"smiles": "C[C@@]1(C(=O)N2CCN(c3ccccc3F)CC2)Oc2ccccc2NC1=O", "% Inhibition": 1, "Z score": -0.16}
{"smiles": "OCCN(CCO)c1ccc2ccccc2c1", "% Inhibition": 7, "Z score": -0.86}
{"smiles": "Cn1ccc(-c2nnc(NC(=O)C3CCCCC3)o2)n1", "% Inhibition": -10, "Z score": 1.57}
{"smiles": "COCCN1C[C@]2(CCCN(c3ccnc4ccc(C)cc34)C2)CCC1=O", "% Inhibition": -3, "Z score": 0.55}
{"smiles": "COC1(C)CCN(C(=O)c2ccon2)CC1", "% Inhibition": -4, "Z score": 0.52}
{"smiles": "Cc1ccccc1C(=O)N(Cc1cccc(F)c1)c1ccc(CC(=O)NCCN2CCCCC2)cc1", "% Inhibition": 58, "Z score": -4.25}
{"smiles": "CN(C)CCN(Cc1ccsc1)C(=O)c1cc2cc(F)ccc2[nH]1", "% Inhibition": -5, "Z score": 0.68}
{"smiles": "COc1ccc(-n2ncc3c(N)c4c(nc32)CCCC4=O)cc1", "% Inhibition": 56, "Z score": -1.02}
{"smiles": "CC(C)c1cc(=O)[nH]c(-n2nc(C3CC3)cc2NC(=O)c2ccc(F)cc2)n1", "% Inhibition": 90, "Z score": -16.95}
{"smiles": "c1nc(NCCC2CCCCC2)c2cnoc2n1", "% Inhibition": 7, "Z score": -0.88}
{"smiles": "C#CCCCCC(=O)Nc1ccc(C#N)cn1", "% Inhibition": 4, "Z score": -0.84}
{"smiles": "NC(=O)NCCC[C@@H]1NC(=O)[C@H](Cc2ccccc2)NC1=O", "% Inhibition": -12, "Z score": 1.78}
{"smiles": "COc1ccc(Nc2nc(N3CCCC3)nc3c2cnn3C)cc1Cl", "% Inhibition": 27, "Z score": -3.01}
{"smiles": "COc1ccc(Cl)cc1[C@H](C)NCc1nncn1C1CC1", "% Inhibition": -13, "Z score": 2.01}
{"smiles": "C[C@H]1COCCN1C(=O)CCc1ccco1", "% Inhibition": -2, "Z score": 0.25}
{"smiles": "Cc1[nH]c(CN2CCC[C@H](c3ncc[nH]3)C2)cc1C#N", "% Inhibition": -1, "Z score": 0.23}
{"smiles": "O[C@H]1CCN(Cc2cccc(OCCCCN3CCOCC3)c2)C[C@@H]1O", "% Inhibition": 4, "Z score": -0.63}
{"smiles": "FC(F)(F)c1ccc(N2CCC(n3ccnn3)CC2)nn1", "% Inhibition": 0, "Z score": -0.04}
{"smiles": "O=C(NCC1CCOCC1)c1ccc(-c2ccc(Cl)cn2)cc1", "% Inhibition": 7, "Z score": -1.01}
{"smiles": "CCn1ccc(C(=O)N[C@H]2CCOC[C@@H]2OC)n1", "% Inhibition": -7, "Z score": 0.83}
{"smiles": "CCNC(=O)c1cc(NCCc2nccn2Cc2ccccc2)ccn1", "% Inhibition": -9, "Z score": 0.95}
{"smiles": "CC(Cc1ccccc1Cl)C(=O)NC1CCN(C(=O)Nc2ccccc2)C1", "note": "(centres undefined)", "% Inhibition": -1, "Z score": 0.11}
{"smiles": "O=C(O)c1cccc(-c2noc(C3CC3)n2)c1", "% Inhibition": 11, "Z score": -1.45}
{"smiles": "CN1C(=O)CCC12CCN(S(=O)(=O)Cc1ccc(Cl)cc1F)CC2", "% Inhibition": -3, "Z score": 0.59}
{"smiles": "COc1ccc2c(c1)C(=O)N(Cc1ccccc1)C(=O)C2(C)C", "% Inhibition": -10, "Z score": 1.06}
{"smiles": "COc1cccc([C@H]2C[C@H](N(C)C(=O)CCCC(F)(F)F)C2)c1", "% Inhibition": 5, "Z score": -0.72}
{"smiles": "Cc1ccc(N2C[C@H](C(=O)O)[C@@H](C(C)C)C2)nn1", "% Inhibition": -13, "Z score": 1.69}
{"smiles": "COc1cccc(NC(=O)C23CCCN2CCC3)c1", "% Inhibition": -8, "Z score": 1.16}
{"smiles": "O=C(CN(CC1CCCO1)C(=O)C1CC1(Cl)Cl)N1CCCC1", "note": "(centres undefined)", "% Inhibition": -19, "Z score": 1.85}
{"smiles": "Cc1cc2nc[nH]c2c(NC(=O)CCc2cc3n(n2)CCNC3)c1C", "% Inhibition": -7, "Z score": 1.44}
{"smiles": "Cc1n[nH]c(C)c1S(=O)(=O)Nc1cccc2cccnc12", "% Inhibition": -2, "Z score": 0.25}
{"smiles": "O=C(c1ccc(-c2noc(C(F)(F)F)n2)cc1)N1CCC1", "% Inhibition": 29, "Z score": -3.23}
{"smiles": "CC1CC(Nc2ncnc3cc(Br)ccc23)CCN1C", "note": "(centres undefined)", "% Inhibition": 97, "Z score": -8.72}
{"smiles": "C[N+]1(CCCC(=O)c2ccc3c(c2)OCCO3)CCC(c2ccccc2)C1", "note": "(centres undefined)", "% Inhibition": 73, "Z score": -8.3}
{"smiles": "COCCNC(=O)[C@@H](C)[C@@H]1CC[C@@]2(C)CC[C@H](NC(=O)CC(C)(C)C)[C@@H](C)[C@@H]2[C@H]1O", "% Inhibition": 31, "Z score": -3.58}
{"smiles": "Cc1cc(C)cc(CCNC(=O)CN(C)S(C)(=O)=O)c1", "% Inhibition": -4, "Z score": 0.7}
{"smiles": "O=C(CNC(=O)OCc1ccccc1)Nc1ccc(F)cc1", "% Inhibition": 37, "Z score": 2.05}
{"smiles": "Cc1cccc(C)c1OCC(=O)Nc1ccc(-c2nc3cc4ccccc4cc3[nH]2)cc1", "% Inhibition": 49, "Z score": -5.57}
